# Experimental data from PubChem BioAssay AID485317 (Broad Institute, 2010).
# About 11,000 (3.8%) of roughly 290,000 compounds were called active. The full list was thinned out, with actives kept by preference. A number with no mark means an inactive call.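 Rule for the calls: active = mean replicate inhibition above about 79%, with every replicate also reaching it (limit read from the data); inconclusive = only one of the two criteria met; inactive = mean below limit and not every replicate reaching it.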
# Molecular target: FAD-linked sulfhydryl oxidase ALR (Homo sapiens) (UniProt P55789)
# Test: ALR-catalysed DTT oxidation blockers – biochemical, H2O2 detection, HRP-luminol luminescence, single point, primary screen (AID 485317)
# Details: purified ALR, hits give high values, concentration not given here
# FAD-linked sulfhydryl oxidase ALR (Homo sapiens), sequence (P55789 whole entry, looked up): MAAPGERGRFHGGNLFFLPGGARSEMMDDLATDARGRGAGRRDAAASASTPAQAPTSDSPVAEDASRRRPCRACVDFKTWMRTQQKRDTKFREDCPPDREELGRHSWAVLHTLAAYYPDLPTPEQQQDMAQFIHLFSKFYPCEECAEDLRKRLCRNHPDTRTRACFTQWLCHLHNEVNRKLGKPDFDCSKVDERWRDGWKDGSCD
row,SMILES,inhibition
1,Cc1c(NC(=O)CSc2nnc(-c3cccnc3)n2N)c(=O)n(-c2ccccc2)n1C,1.09%
2,O=C(NCCc1ccco1)c1ccc(OCc2cn3ccccc3n2)cc1,-0.605%
3,C[C@H]1COC(=O)[C@H](CC(=O)OC(C)(C)C)C/C=C\C[C@@H](CC(=O)N[C@H](CO)Cc2ccccc2)C(=O)N1,1.44%
4,COC(=O)Cc1ccc(OC(=O)C2CCN(S(=O)(=O)c3ccc(OC)c(OC)c3)CC2)cc1,-4.72%
5,CCn1nc(C(=O)NNS(=O)(=O)c2cc(/C=C/C(=O)O)cc(OC)c2OC)c2ccccc2c1=O,4%
6,COc1ccccc1C(=O)Nc1nc2nc(-c3ccccc3)cc(=O)n2[nH]1,97.8% (active)
7,Cc1ccc(C(=O)OCC(=O)NCc2cc(C)c(O)c(C)c2)cc1S(=O)(=O)N1CCCCC1,14.9%
8,CC(C(=O)Nc1ccc(S(=O)(=O)N2CCCC2)cc1)N(C)Cc1ccc(F)cc1 (configuration not stated),-1.06%
9,COc1cc(/C=N/n2c(C)n[nH]c2=S)ccc1OCc1ccccc1,97% (active)
10,CCOC(=O)[C@H]1[C@H]2COc3ccccc3[C@@H]2N2C(=O)CN(Cc3ccccc3)C(=O)[C@@]12C,-1.27%
11,CC(=O)Nc1ccc(SC[C@H](Cc2ccccc2)N2CC[C@@H](C)CCC2=O)cc1,97.9% (active)
12,Oc1ccc(-c2nnc(Nc3ccccc3)c3ccccc23)cc1,98.8% (active)
13,CC[C@@H]1Cc2cc(O)ccc2C2=C1c1ccc(O)cc1C[C@H]2CC,97.9% (active)
14,CC1=CC(C)(C)Nc2ccc(OC(=O)C(Cc3ccccc3)N3C(=O)C4CCCCC4C3=O)cc21 (configuration not stated),-22.1%
15,CCOc1cc(/C=C/C(=O)OCC(=O)NCCN2C(=O)CSC2=O)ccc1OCC(C)C,2.31%
16,COCCN(C(=O)CC1CCCCC1)c1c(N)n(CC(C)C)c(=O)[nH]c1=O,-3.39%
17,CCN1C(=O)[C@H]2[C@@H](c3ccc(-c4ccc(F)cc4)cc3)N[C@@](Cc3ccccc3)(C(=O)OC)[C@H]2C1=O,-2.13%
18,COc1ccc(-c2n[nH]c(C)c2-c2ccccc2OC)c(O)c1,94.9% (active)
19,CC(=O)c1ccc(N2CCN(C(=O)CCc3ccccc3)CC2)cc1,16.1%
20,Cc1nn(CC(=O)Nc2nc3ccccc3s2)c(C)c1[N+](=O)[O-],-2.85%
21,COC(=O)c1c(NC(=O)c2ccccc2F)sc2c1C(C(=O)OC)CC2 (configuration not stated),1.9%
22,Cc1ccc(CS(=O)Cc2ccc(C(=O)N3CCOCC3)o2)cc1 (configuration not stated),-2.5%
23,CC(Sc1cccc[n+]1[O-])C(=O)Nc1cccc(S(=O)(=O)N2CCOCC2)c1 (configuration not stated),96.9% (active)

row,SMILES,inhibition
1,CC12CCC(=O)N1C(C(=O)NCCN1C(=O)S/C(=C\c3ccccc3F)C1=O)CS2 (configuration not stated),-5.02%
2,O=C(NNC(=O)c1ccco1)Nc1ccccc1,39.9%
3,N#Cc1c(-c2cccs2)nc(SCC(=O)c2ccc(Br)cc2)[nH]c1=O,98.5% (active)
4,CS(=O)(=O)Nc1ccccc1C(=O)OCC(=O)NC1CC1,-5.36%
5,NS(=O)(=O)c1ccc(NC(=O)COC(=O)C2(c3ccc(F)cc3)CCCC2)cc1,-14.8%
6,S=c1[nH]nc(/C=C/c2ccccc2)o1,83.4% (active)
7,c1ccc(Nc2nc(N3CCOCC3)c3ccccc3n2)cc1,48.8%
8,Cc1cc(C(=O)NC2CC(C)(C)Cc3c2cnn3-c2ccccc2)n[nH]1 (configuration not stated),92.1% (active)
9,CCCCn1nc(C(=O)Nc2cccc(C(=O)NC3CC3)c2)c2ccccc2c1=O,-0.223%
10,CCN(CC(=O)Nc1ccc(NC(C)=O)cc1)C(=O)CSC(=S)N1CCCC1,-0.0599%
11,CC1CCCCC12NC(=O)N(CC(=O)OCC(=O)NCc1ccc(F)cc1)C2=O (configuration not stated),-8.04%
12,Nc1nonc1-n1nnc(C(=O)N/N=C/c2ccccc2O)c1CN1CCCC1,-0.481%
13,Cc1ccc(C(=O)NC(=S)NCc2cccnc2)cc1,24.9%
14,O=C(O)CC1=C(Nc2ccccc2)C(=O)N(c2ccccc2)C1c1ccc(Cl)cc1 (configuration not stated),96.7% (active)
15,O=C1Nc2ccccc2C12Nc1ccccc1S2 (configuration not stated),98.7% (active)
16,CCOc1ccc(CCNC(=O)COC(=O)c2c(OC)cccc2OC)cc1OCC,-5.28%
17,CN1/C(=C\C(=O)c2cccnc2Cl)C(C)(C)c2ccccc21,-13.8%
18,CN(Cc1ccccc1)C(=O)COC(=O)/C=C/c1ccc2c(c1)OCO2,0.927%
19,CCOC(=O)[C@@H]1[C@H]2COc3ccc(Br)cc3[C@H]2N2C(=O)N(c3ccc(C)cc3)C(=O)[C@@]12C,-4.73%
20,Cc1[nH]n(-c2cccc(Cl)c2)c(=O)c1-c1ccc(Cl)cc1,32.9%
21,Cc1ccc(C(=O)NCCNC(=O)c2ccccc2)cc1,-3.69%
22,CCCC(=O)Nc1ncnc2c1ncn2[C@@H]1O[C@@H]2OP(=O)(O)OC[C@H]2[C@H]1OC(=O)CCC,-3.4%
23,O=C(CCc1ccc(S(=O)(=O)N2CCOCC2)cc1)OCC(=O)c1ccc(Br)cc1,3.41%

row,SMILES,inhibition
1,CN1C=CC=C/C1=C1\SC(=S)N(Cc2ccccc2)C1=O,-1.3%
2,CC(C(=O)N(C)CC(=O)Nc1ccccc1C(F)(F)F)N1C(=O)c2ccccc2C1=O (configuration not stated),-4.96%
3,S=C(Nc1ccc(Br)cc1Cl)NC1CCN(Cc2ccccc2)CC1,-0.861%
4,COc1ccc(CCNC(=S)N2CCN(S(=O)(=O)c3ccc(Cl)cc3)CC2)cc1,-0.053%
5,CCOC(=O)CSc1ccccn1,-2.85%
6,O=C(NC1CCCCCC1)C1CCN(C(=O)c2ccc(Cl)cc2)CC1,0.152%
7,O=C(c1ccco1)N1CCN(c2cccc(Cl)c2)CC1,12.7%
8,CCC1S/C(=N/N=C/c2ccco2)NC1=O (configuration not stated),-6.96%
9,CC(OC(=O)c1c(F)cccc1F)C(=O)NCCC1=CCCCC1 (configuration not stated),-6.45%
10,CCOC(=O)c1cc(NC(=O)c2cccnc2)ccn1,-12.6%
11,COC(=O)C1CCN(C(=O)COC(=O)c2cc(S(=O)(=O)N3CCOCC3)ccc2C)CC1,-15.3%
12,O=C(NCCN1CCOCC1)c1cccc(S(=O)(=O)Nc2ccc(F)cc2)c1,-5.52%
13,CCOc1cccc(/C=N/NC(=S)NCCN2CCOCC2)c1O,49.2%
14,COc1c(F)c(F)c(C(=O)O)c(Nc2ccccc2C)c1F,18.5%
15,CN(c1ccc(O)cc1)c1nc(-c2cccnc2)cs1,95.1% (active)
16,CCCN(C(=O)c1nc2nccc(C)n2n1)c1c(N)n(Cc2ccccc2)c(=O)[nH]c1=O,1.52%
17,Cc1cc(SCc2c(F)cccc2Cl)nc(=O)[nH]1,35.2%
18,Cc1cc(NC(=O)COC(=O)/C=C/c2ccc(C)o2)no1,-2.34%
19,CSc1ncccc1C(=O)Nc1ccc2c(c1)OCO2,-7.77%
20,O=C1[C@H]2[C@@H](c3ccc(F)cc3)N3C(=O)N(c4ccc(C(F)(F)F)cc4)C(=O)[C@@]3(Cc3ccccc3)[C@H]2C(=O)N1C1CCCCC1,2.08%
21,O=C(/C=C/c1ccccc1)c1ccoc1,13.2%
22,COc1ccc(N2CCC(N3CCN(C)C(CCO)C3)CC2)cc1 (configuration not stated),86.4% (active)
23,CC(NC(=O)c1ccccc1F)c1cccc2ccccc12 (configuration not stated),-16.5%

row,SMILES,inhibition
1,Cc1cc(Nc2ccccc2)n(C(=O)c2ccc(N)cc2)n1,28.5%
2,COc1ccccc1OCC(=O)OCc1cc(-c2ccco2)on1,-3.11%
3,COc1ccc(-c2csc(Nc3ccccn3)n2)cc1,32.2%
4,Cc1cc(C)c(NC(=O)CSc2nc3ccncc3[nH]2)c(C)c1,0.095%
5,O=C(NNC(=O)c1cccc(S(=O)(=O)Nc2ccc(Cl)cc2)c1)c1ccc(=O)[nH]c1,-5.3%
6,COC(=O)CNS(=O)(=O)c1ccc(OC)cc1,-8.89%
7,CC(=O)Nc1ccc(NC(=O)COC(=O)c2ccccc2C(=O)c2ccccc2)cc1,0.353%
8,COc1ccc(-c2cc(C(=O)Nc3ccccc3O)c3ccccc3n2)cc1,-22.7%
9,CN(C)/C=C1\C=C(c2ccccc2)OC1=O,-9.29%
10,COc1ccc(CNC(=O)Cc2ccc(-c3ccccc3)cc2)cc1OC,-4.45%
11,O=C1NC(Cc2ccc(O)cc2)c2nc3ccc(Cl)cc3c(=O)n2-c2ccccc21 (configuration not stated),1.75%
12,O=C(OCC(=O)N1CCN(C(=O)c2ccco2)CC1)c1c(Cl)cccc1Cl,-7.05%
13,Cc1ccc(-c2cc(C(=O)N/N=C/C=C/c3ccccc3)n[nH]2)o1,-7.61%
14,COC(=O)CN1C(=O)C(O)=C(C(C)=O)C1c1ccc([N+](=O)[O-])cc1 (configuration not stated),-8.67%
15,O=C(c1cc(-c2ccco2)nc2ccccc12)N(Cc1nnc(-c2ccc(Cl)cc2)o1)C1CC1,2.44%
16,COc1ccc2nc3n(c(=O)c2c1)-c1ccc(Cl)cc1C(=O)NC3Cc1ccccc1 (configuration not stated),-0.323%
17,CNC(=O)CN1C(=O)c2ccccc2S1(=O)=O,96.2% (active)
18,CSCCC(NC(=O)COc1ccccc1)C(=O)N(C)CC(=O)Nc1ccc(C)cc1 (configuration not stated),-1.79%
19,CCC1(C)NC(=O)N(CC(=O)N2CCN(c3cccc(Cl)c3)CC2)C1=O (configuration not stated),1.58%
20,CCCCOc1ccc(NC(=O)CSCC(=O)OCC)cc1,98.6% (active)
21,Cc1csc(NC(=O)CSc2nc(=O)cc(N)n2-c2ccc(F)cc2)n1,91.6% (active)
22,CCCOc1ccc(Cn2ccnc2)cc1[N+](=O)[O-],-2.35%
23,Cc1cc(C)c(-c2c(O)c3ccccc3n(C)c2=O)c(C)c1,-13.7%
